Experimental data published in publication PMC4336329 (PLoS ONE, 2015).
Among all 310,000 compounds or so, about 14,000 (4.5%) showed an effect of 50% or more. The effect is printed as a negative number. The list comes from a sample in which strong results are over-represented; it also holds similar structures and randomly drawn compounds.

target: human ether-à-go-go-related gene (hERG) potassium channel (human, UniProt Q12809); assay: primary screen, population patch clamp on CHO cells stably expressing hERG; higher = less effect of the substance
Sequence (Q12809 whole entry, looked up): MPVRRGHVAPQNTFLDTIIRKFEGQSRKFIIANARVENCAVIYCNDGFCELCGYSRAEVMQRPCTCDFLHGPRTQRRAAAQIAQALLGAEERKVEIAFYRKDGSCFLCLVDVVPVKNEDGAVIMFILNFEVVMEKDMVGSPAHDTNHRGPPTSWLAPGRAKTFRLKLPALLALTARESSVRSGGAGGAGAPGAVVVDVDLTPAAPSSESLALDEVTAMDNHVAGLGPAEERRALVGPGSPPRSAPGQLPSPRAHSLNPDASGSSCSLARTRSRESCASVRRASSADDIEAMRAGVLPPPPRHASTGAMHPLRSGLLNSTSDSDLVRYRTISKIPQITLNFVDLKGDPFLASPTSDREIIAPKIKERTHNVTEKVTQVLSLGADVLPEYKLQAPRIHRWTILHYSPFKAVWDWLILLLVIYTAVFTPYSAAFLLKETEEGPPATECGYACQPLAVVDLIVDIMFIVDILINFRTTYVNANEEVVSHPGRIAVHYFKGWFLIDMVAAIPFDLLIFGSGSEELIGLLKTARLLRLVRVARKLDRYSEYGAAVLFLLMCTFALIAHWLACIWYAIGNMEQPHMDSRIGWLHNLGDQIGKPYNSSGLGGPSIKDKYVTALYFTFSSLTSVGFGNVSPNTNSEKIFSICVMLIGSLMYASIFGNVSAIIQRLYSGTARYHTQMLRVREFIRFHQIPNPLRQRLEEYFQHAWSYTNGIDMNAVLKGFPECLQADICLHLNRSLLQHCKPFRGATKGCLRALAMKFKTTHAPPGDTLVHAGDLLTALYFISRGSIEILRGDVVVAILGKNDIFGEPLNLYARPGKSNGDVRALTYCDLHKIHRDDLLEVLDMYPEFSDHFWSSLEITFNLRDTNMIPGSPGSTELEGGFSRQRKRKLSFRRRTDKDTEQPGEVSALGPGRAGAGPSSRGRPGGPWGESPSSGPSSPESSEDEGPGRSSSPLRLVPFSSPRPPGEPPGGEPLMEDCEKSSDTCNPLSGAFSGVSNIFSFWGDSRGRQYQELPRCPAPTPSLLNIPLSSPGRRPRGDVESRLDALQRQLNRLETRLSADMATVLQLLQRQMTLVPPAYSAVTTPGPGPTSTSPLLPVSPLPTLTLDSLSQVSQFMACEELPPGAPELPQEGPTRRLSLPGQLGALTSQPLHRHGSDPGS
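Further: peak tail current of the secondary pulse compared with the same well before compound.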

Row | SMILES | hERG current change (%, negative = inhibition) at 10uM [%]
1 | COc1ccccc1C(=O)OCn1nnc2ccccc2c1=O | -1.17
2 | COc1ccc(OC)c(S(=O)(=O)N2CCC(C(=O)NCc3ccccc3)CC2)c1 | -9.9
3 | Cn1c(=O)c2c(ncn2CC(=O)OCC(=O)NC2CCCc3ccccc32)n(C)c1=O (stereo not shown) | 2.36
4 | COc1ccc(-c2[nH]n(-c3ccc([N+](=O)[O-])cc3)c(=O)c2C=NCc2ccncc2)cc1 | -3.44
5 | CC1(C)C(=O)N(CCN2CCC(C(=O)c3ccc(F)cc3)CC2)c2ccccc21.Cl | -70.5
6 | Cc1cccc(C)c1NC(=O)/C(C#N)=C/c1ccsc1 | -13.2
7 | Cc1[nH]c2ccccc2c1/C=N/NC(=O)CNC(=O)Cc1ccccc1 | 15.5
8 | Cc1cc(NC(=O)CCC(=O)N(Cc2ccc(F)cc2)C(C(=O)NC2CCCC2)c2ccco2)no1 (stereo not shown) | 0.819
9 | O=C(NCc1ccco1)/C(=C/c1cccc([N+](=O)[O-])c1)NC(=O)c1ccco1 | -56.8
10 | COC(=O)[C@H](C)NC(=O)NCc1ccccc1 | 1.58
11 | Cc1ccc(C(=O)OCC(=O)Nc2ncc(C(F)(F)F)cc2Cl)cc1NC(=O)c1ccco1 | -50.1
12 | CC(=O)c1ccc(OCC(=O)Nc2c(C)nn(-c3ccccc3)c2C)cc1 | -2.73
13 | O=C(CCCn1c(SCc2cc(=O)n3ccccc3n2)nc2ccccc2c1=O)NCC1CCCO1 (stereo not shown) | -1.72
14 | Cc1ccc(-n2ncc3c2CC(C)(C)CC3NC(=O)c2cc[n+]([O-])cc2)cc1 (stereo not shown) | -75.4
15 | Cn1cc(C(=O)N2CCN(c3cccc(Cl)c3)CC2)c(=O)c2cc(S(=O)(=O)N3CCOCC3)ccc21 | -17.6
16 | CSc1ncc(F)c(N(CCO)CCO)n1 | 10.5
17 | C=CCNC(=O)/C=C/c1cccs1 | 16.4
18 | Cc1cc(C)cc(N(CCC#N)C(=O)COC(=O)CN2C(=O)NC(C)(C)C2=O)c1 | 19.6
19 | COc1ccccc1NC(=O)COC(=O)c1ccccc1OCC(=O)Nc1ccc(SC(F)F)cc1 | 1.67
20 | O=C1CCCC(O)=C1N=Nc1cccc(S(=O)(=O)N2CCOCC2)c1 | -1.24
21 | CN(CC(=O)NCc1cccs1)S(=O)(=O)c1cccc2nsnc12 | 0.981
22 | CC(NCc1ccc(S(N)(=O)=O)cc1)C(=O)Nc1cc([N+](=O)[O-])ccc1Cl (stereo not shown) | -45.8

Row | SMILES | hERG current change (%, negative = inhibition) at 10uM [%]
23 | Cc1ccc(-c2ccc(CO)o2)cc1N | 9.48
24 | COc1ccc(C(=O)CCN2CCN(c3ccc(OC)cc3)CC2)cc1 | -73.1
25 | CSc1ccc(CNC(=O)C2Cc3cc(S(=O)(=O)N4CCCCC4)ccc3N2C(C)=O)cc1 (stereo not shown) | -57.1
26 | O=C(CN1CCN(c2ccccc2)CC1)NC(=O)NCc1ccco1 | 9.72
27 | Cc1cc(Cl)ccc1OCC(=O)Nc1nc(-c2cccs2)cs1 | 15.6
28 | COc1ccc(CCNC(=O)CCc2nc3sc4c(c3c(=O)[nH]2)CCCC4)cc1 | 9.78
29 | CCn1c2ccccc2c2nnc(SCC(=O)N(C)C3CCS(=O)(=O)C3)nc21 (stereo not shown) | -21
30 | CC(C)C12CCC(C(=O)O)C(C1)C(=O)O2 (stereo not shown) | 13.9
31 | COc1ccc(-c2c[n+]3c4n2CCCCC4=C(c2ccccc2)C3)cc1.[Br-] | -75.1
32 | COc1ccc(C(=O)NCC(=O)OC2CCCCC2=O)cc1 (stereo not shown) | -13.5
33 | CN1CCN(CCOc2ccc(Cl)c(Cl)c2)CC1.O=C(O)C(=O)O | -22.3
34 | Cc1ccc(CNC(=O)CCc2c(C)nc3c(c(C)nn3-c3ccc(C)cc3)c2C)cc1 | 10.1
35 | O=C(OCc1c(F)cccc1Cl)c1cc([N+](=O)[O-])ccc1N1CCOCC1 | 3.43
36 | CN(C)CCCN(C(=O)c1ccc(S(=O)(=O)N2CCCC2)cc1)c1nc2ccc(Br)cc2s1.Cl | -47.9
37 | Cc1ccc2oc(=O)c3cc(C(=O)NCCCN4CC(C)CC(C)C4)sc3c2c1 (stereo not shown) | -49.2
38 | CCCn1nc2cc(C(=O)NCc3ccc(C)cc3)ccc2c1OCC | -1.4
39 | CC1(C)Cc2c(c(N3CCOCC3)nc3sc4c(NN)ncnc4c23)CS1 | -5.43
40 | Cc1c(C(=O)NCCCN2CCOCC2)sc2nc(-c3ccccc3)cn12 | -48.5
41 | Cn1c(SCC(=O)Nc2ccccc2)nnc1C(F)(F)F | 32.6
42 | CCN(CC)S(=O)(=O)c1cccc(-c2nnc(SCc3nnc(-c4cccs4)o3)n2N)c1 | -44.3
43 | CC1CN(CCCSc2ccc(Cl)cc2)CC(C)O1.O=C(O)C(=O)O (stereo not shown) | -47.9
44 | CCOc1cccc(CN2CCC(n3nccc3NC(=O)C3CC3)CC2)c1O | -64.2

Row | SMILES | hERG current change (%, negative = inhibition) at 10uM [%]
45 | O=C(O)CC(CC(=O)Nc1ccc(C(=O)O)cc1)c1ccccc1 (stereo not shown) | 12.9
46 | Cc1nc2ccccc2c2c1CC(C)S2 (stereo not shown) | -16.8
47 | O=C(NCCN1CCN(S(=O)(=O)c2ccc(F)cc2)CC1)C(=O)NCc1ccccc1 | 0.451
48 | COc1ccc([N+](=O)[O-])cc1NC(=O)Nc1ccccc1 | 10.3
49 | O=C(NCCN1CCOCC1)c1cc2cc([N+](=O)[O-])ccc2s1 | -63.3
50 | O=[N+]([O-])c1ccc(CN2CCSCC2)cc1 | 15.5
51 | COc1ccccc1N1CCN(C(=O)C(C)CS(=O)(=O)c2ccc3c(c2)NC(=O)CS3)CC1 (stereo not shown) | 4.07
52 | CCOC(=O)c1sc(C)c(C(=O)NC2CCCCC2)c1N | -4.79
53 | COC(=O)c1cccnc1SCc1ccccc1 | -14.9
54 | COc1ccc(C[C@H]2CN3C(=NC[C@@H]3Cc3ccc(O)cc3)N2C[C@H](C)NC(=O)CCC2CCCCC2)cc1 | -66.1
55 | CCOC(=O)C1(Cc2cccc(OC)c2)CCN(Cc2cccnc2)CC1 | -16.4
56 | CCOC(=O)C1=C(CSc2n[nH]c(N)n2)NC(=O)NC1C (stereo not shown) | 3.79
57 | CCOC(=O)C1(Cc2ccccc2)CCCN(C(=O)c2cnn(CC)c2)C1 (stereo not shown) | 10.1
58 | O=C(C1CCCN(c2ncnc3c2nc2n3CCCCC2)C1)N1CCN(c2cccc(Cl)c2)CC1 (stereo not shown) | -72.8
59 | Cc1nn(C)c2c(=O)c(=O)c2n(C)[nH]1 | 18
60 | COc1ccc(OC)c(NC(=O)CSc2ccc3nnc(-c4cccnc4)n3n2)c1 | -61.1
61 | CCOC(=O)C(=CNNc1cccc(Cl)c1)C(=O)OCC | 15.5
62 | COc1ccc(CN(C)Cc2c(O)ccc3ccccc23)cc1 | -24.7
63 | O=C1N(Cc2cccc(Cl)c2)C[C@@H]2C[C@@H](c3cccn3-c3cccnc3)N3CCC[C@@]123 | -35.7
64 | COc1ccc(-c2ccc(Nc3ccc(C(=O)N4CCOCC4)cc3)nn2)cc1OC | -5.3
65 | Cc1nn(CC(=O)NCc2ccccn2)c(C)c1[N+](=O)[O-] | -10.9
66 | CC1CCCC(C)N1C(=O)COC(=O)c1c[nH]c2ccccc12 (stereo not shown) | -5.3

Row | SMILES | hERG current change (%, negative = inhibition) at 10uM [%]
67 | Cc1nc2c(c(C)nn2-c2ccccc2)c(C)c1CCC(=O)NCCCOC(C)C | -34.7
68 | O=C(CCCNC(=O)/C(=C\c1ccc(F)cc1)NC(=O)c1ccccc1)OCc1ccccc1 | -77.1
69 | COc1cc(/C=C/C(=O)N(Cc2ccccc2)c2ccccn2)cc(OC)c1OC | -23.2
70 | CC(c1nc2ccccc2c(=O)[nH]1)N1CCCN(S(=O)(=O)c2ccc(F)cc2)CC1 (stereo not shown) | -59.1
71 | CS(=O)(=O)N1CCN(C(=O)c2cc(-c3ccccc3)nc3ccccc23)CC1 | -30.8
72 | Cc1c(C(=O)NCc2cccnc2)sc2nc(-c3ccc(F)cc3)cn12 | -40.4
73 | COc1ccc2cc(C#N)c(N3CCN(C(=O)c4ccccc4C)CC3)nc2c1 | -18.9
74 | COc1ccc(-c2noc(CN(C)S(=O)(=O)c3ccc(Cl)cc3)n2)cc1OC | -9.85
75 | O=C(c1ccccc1S(=O)(=O)NCC(O)COc1ccc([N+](=O)[O-])cc1)N1CCCCC1 (stereo not shown) | -56.8
76 | CCOC(=O)C1(Cc2ccccc2)CCCN(C(=O)c2ccc(-n3ccnc3)cc2)C1 (stereo not shown) | -58.4
77 | CCN(CC)CCOc1nc(C)nc2c1oc1ccccc12.Cl | -64.6
78 | Cc1ccc2[nH]c(=O)c(CN(Cc3ccco3)C(=O)c3ccncc3)cc2c1 | -43.4
79 | COc1ccc(CCNC(=O)c2ccc(-c3ccc([N+](=O)[O-])cc3Cl)o2)cc1 | 4.64
80 | Cc1ccc2cc3cc(C(=O)NCCCN4CCCC4)oc3nc2c1 | -15.5
81 | CCCCNCCOCCOc1ccccc1-c1ccccc1.O=C(O)C(=O)O | -50.1
82 | COC(=O)Nc1ccc(S(=O)(=O)N2CCC(Cc3ccccc3)CC2)cc1 | 1.4
83 | O=C(CN1CCN(Cc2ccccc2)CC1)Nc1cccc(Br)c1 | -51.7
84 | Cc1ccc(CC(=O)N2CCN(S(=O)(=O)c3ccccc3)CC2)cc1C | -55.5
85 | Cc1ccc(C)c(COC(=O)c2cc([N+](=O)[O-])ccc2N2CCOCC2)c1 | 5.73
86 | O=C(Cn1c(SCC(=O)N2CCCc3ccccc32)nc2ccccc21)N1CCCC1 | -13.2
87 | O=C(Cc1ccc(Cl)cc1)NCCN1CCN(C(=O)Cc2ccc(Cl)cc2)CC1 | -53.4
88 | CNC(=S)Nc1ccc([N+](=O)[O-])cc1 | 11.9
